PubChem BioAssay AID485 (The Scripps Research Institute Molecular Screening Center, 2006)
In all, about 170,000 compounds went through this assay and about 460 (0.27%) were called active.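 How the source made its calls: active means inhibition above the plate cutoff, the mean inhibition of test wells on that plate plus 3 SD (cut at about 28% in these data); inactive means the rest.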 Only a selection was taken, and actives are over-represented in it overall.

These compounds were tested against Sphingosine 1-phosphate receptor 3 (Homo sapiens) (UniProt Q99500) (assay: inhibition of S1P-stimulated S1P3 activation – cell-based, primary screen (AID 485;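 further: cells challenged with S1P at its EC80 of 0.8 µM; blue over green emission ratio from cleaved BLA substrate after 4 h stimulation; 0% = S1P-stimulated wells and 100% = unstimulated DMSO-only wells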)). Conditions: CHO S1P3 NFAT-BLA reporter, FRET fluorescence, antagonist mode; at 4.98 µM; stronger effect = higher value.
Chain of Sphingosine 1-phosphate receptor 3 (Homo sapiens) (Q99500 whole entry, looked up): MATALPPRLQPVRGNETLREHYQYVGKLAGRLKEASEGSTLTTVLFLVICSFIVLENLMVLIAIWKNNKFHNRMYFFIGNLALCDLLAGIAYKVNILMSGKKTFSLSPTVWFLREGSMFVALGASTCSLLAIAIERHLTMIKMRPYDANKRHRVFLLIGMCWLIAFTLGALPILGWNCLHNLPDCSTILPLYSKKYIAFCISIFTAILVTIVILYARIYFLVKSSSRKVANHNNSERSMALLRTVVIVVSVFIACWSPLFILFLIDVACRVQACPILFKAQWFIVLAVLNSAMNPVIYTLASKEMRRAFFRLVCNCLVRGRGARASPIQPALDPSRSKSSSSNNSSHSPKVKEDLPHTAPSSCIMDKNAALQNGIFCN
For COc1ccc(NC(=O)CN2C(=O)CSC2=O)cc1, the inhibition was 4.71% (inactive). In the case of C=CCC(Nc1ccccc1)c1cccc(OC)c1OC (centres undefined), the inhibition is reported as 3.89% (inactive). In the case of CCOC(=O)CC1C(=O)NCCN1C(=O)COc1ccc(Br)cc1C (centres undefined), the inhibition is reported as -25.1% (inactive). For CCOC(=O)c1ccc(N=C2SC(C(=O)NC)CC(=O)N2CCc2ccccc2)cc1 (centres undefined), the inhibition was -0.92% (inactive). In the case of CCOC(=O)c1c(N)sc2c1CCCC2=O, the inhibition is reported as 8.9% (inactive). In the case of O=C1c2ccccc2NC(c2ccccn2)N1NS(=O)(=O)c1ccccc1 (centres undefined), the inhibition is reported as -20% (inactive). In the case of O=C(Cc1ccccc1)NCc1ccc(F)cc1, the inhibition is reported as -11% (inactive). For CCC(C)c1ccc(NC(=S)NCc2ccccn2)cc1 (centres undefined), the inhibition was 6.58% (inactive). For CCCN(CCC)CC(O)COc1ccccc1C(=O)Nc1ccccc1 (centres undefined), the inhibition was -9.63% (inactive). In the case of COc1ccccc1NC(=O)C1=C(C)NC(=O)NC1c1ccc(C)s1 (centres undefined), the inhibition is reported as 1.95% (inactive). For COc1ccccc1Nc1nc(N)nc(CSC(=S)N2CCOCC2)n1, the inhibition was 3% (inactive). For CC(CNS(=O)(=O)c1ccc(Br)cc1)CN(C)C (centres undefined), the inhibition was -2.53% (inactive). With COc1ccc(F)cc1S(=O)(=O)N1CCCCC1 the inhibition was 17.2% (inactive). In the case of CN(C)CCCn1c(SCCN2C(=O)c3ccccc3C2=O)nc2ccccc2c1=O, the inhibition is reported as 5.65% (inactive). For COc1ccc(NC(=S)NCCNC(C)=O)cc1, the inhibition was 12.8% (inactive). With COc1ccc(-n2cc(CN(C)Cc3n[nH]c(=O)[nH]3)c(-c3cccc(F)c3)n2)cc1 the inhibition was 0.22% (inactive). COc1ccc(C)cc1NC(=O)c1ccc(-c2ccc(C(C)=O)cc2)o1 was tested, and the inhibition was -2.68% (inactive). In the case of CN(C)c1ccc(NC(=O)CSc2n[nH]c(-c3ccco3)n2)cc1, the inhibition is reported as -1.38% (inactive). With CCc1ccc(S(=O)(=O)NCC(O)COc2ccc(OC)cc2)cc1 (centres undefined) the inhibition was 11.9% (inactive). With Cn1cccc1-c1nc2ccccc2n1C the inhibition was -6.38% (inactive). With O=C(CSc1nc2ccccc2[nH]1)c1cccs1 the inhibition was -5% (inactive). With C/C(=N\OC(=O)c1ccccc1)c1c(C)nc2cc(C)ccn12 the inhibition was -11.2% (inactive). With CC(C)N(Cc1ccccc1)C(=O)COC(=O)c1cnccn1 the inhibition was -8.02% (inactive). In the case of CC(NCc1ccccc1OC1CCCC1)c1ccccc1 (centres undefined), the inhibition is reported as 3.22% (inactive). In the case of COc1cc2c(cc1O)[C@H](Cc1ccc(Oc3cc(C[C@@H]4NCCc5cc(OC)c(O)cc54)ccc3O)cc1)NCC2, the inhibition is reported as -12.9% (inactive). For O=C(CCNc1n[nH]c(=O)[nH]c1=O)N/N=C\c1ccc(Br)cc1, the inhibition was 7.68% (inactive). In the case of CC/C(=N\NC(=S)NC(C)C)c1ccc(OC(F)F)cc1, the inhibition is reported as 0.35% (inactive). With O=C(c1cc(COc2c(F)cccc2F)on1)N1CCSCC1 the inhibition was 10.4% (inactive). In the case of COc1ccc(Cc2cc(-c3ccc(F)cc3)n[nH]c2=O)cc1, the inhibition is reported as 16.1% (inactive). In the case of O=C(O)CC12CC3CC(C1)CC(n1ncc(NCc4ccc(F)cc4)c(Cl)c1=O)(C3)C2, the inhibition is reported as -16.8% (inactive). With CCCN(c1ccc(C)cc1)c1nc(=O)c2cccnc2s1 the inhibition was -4.79% (inactive). With O=S1(=O)CC/C(=N\Nc2ccc(F)cc2)c2ccsc21 the inhibition was 3.45% (inactive). For CC1C(=O)NC(=O)C1c1ccccc1 (centres undefined), the inhibition was 5.96% (inactive). In the case of COc1ccc(NC(=S)Nc2ccccc2Cl)cn1, the inhibition is reported as 4.46% (inactive). In the case of COc1ccc(/C=C/CN2CCCC(C(=O)c3cc(F)ccc3F)C2)cc1 (centres undefined), the inhibition is reported as -10.6% (inactive). O=C(O)CSCc1nc2ccccc2s1 was tested, and the inhibition was -27.1% (inactive). For O=C(NCc1cccnc1)C(=O)Nc1nc(-c2ccccc2)cs1, the inhibition was 10.3% (inactive). Cc1c(/C=N\NC(=O)c2cc3ccccc3o2)c2ccccc2n1C was tested, and the inhibition was 9.64% (inactive). O=C(N/N=C/c1coc2ccccc2c1=O)c1cc2ccccc2o1 was tested, and the inhibition was 30.4% (active). For CCN1/C(=C/c2ccc3ccc(C)cc3[n+]2CC)Sc2ccccc21, the inhibition was 25.1% (inactive). O=C(CS(=O)(=O)Cc1ccccc1)NCC1CCCO1 (centres undefined) was tested, and the inhibition was 9.8% (inactive). With CCN(CC)c1ccc2c(Nc3ccccc3)c(C=O)c(=O)oc2c1 the inhibition was 6.07% (inactive). For Nc1c(C(=O)c2cccs2)sc2nsc(SCCN3CCCCC3)c12, the inhibition was 28.7% (active). Cn1c(S(=O)(=O)O)nc2ccccc21 was tested, and the inhibition was -12.4% (inactive). In the case of CCOC(=O)CC1C(=O)NCCN1c1nc2c(C)cccn2c(=O)c1/C=C1\SC(=S)N(C(C)CC)C1=O (centres undefined), the inhibition is reported as 29.7% (active). With CCOC(=O)c1cn(CC)c2cc(F)c(F)cc2c1=O the inhibition was 1.3% (inactive). For Cc1c(NC(=O)C(=O)N/N=C/c2cccs2)c(=O)n(-c2ccccc2)n1C, the inhibition was -2.98% (inactive). With CCCc1ccc(C(=O)[C@@H]2[C@@H](C(C)=O)N3c4ccc(F)cc4C=C[C@@H]3[C@@]23C(=O)Nc2ccccc23)cc1 the inhibition was 3% (inactive). With CCN(CCn1cccn1)Cc1cn[nH]c1-c1ccc(OC)cc1F the inhibition was -12.8% (inactive). Cc1nc2sc(C(=O)c3ccccc3)c(N)c2c2c1CCCC2 was tested, and the inhibition was 26.9% (inactive). With COCCn1c(SCC(=O)c2[nH]c(C)c(C(C)=O)c2C)nc2ccccc2c1=O the inhibition was -13.7% (inactive). CC(=O)c1c(C)[nH]c(C(=O)COC(=O)c2cccc(S(=O)(=O)N(C)c3ccccc3)c2)c1C was tested, and the inhibition was 37.9% (active). In the case of O=C(N/N=C/c1c[nH]c2ccccc12)c1cc2ccccc2o1, the inhibition is reported as -11.5% (inactive). With OC1CCCN(c2ncnc3c2nnn3Cc2c(F)cccc2Cl)C1 (centres undefined) the inhibition was -7.85% (inactive). COc1cc(NS(=O)(=O)c2ccc(NC(=O)c3ccc(S(=O)(=O)N4CCCCC4)cc3)cc2)ncn1 was tested, and the inhibition was -13.9% (inactive). In the case of CCc1cc(CNC(=O)CC2C(=O)NCCN2Cc2ccccc2C(F)(F)F)on1 (centres undefined), the inhibition is reported as -1.82% (inactive). For Cc1cc(N/N=C/c2ccccc2F)c2ccccc2n1, the inhibition was -3.58% (inactive). CN(CC(=O)Nc1cccc(F)c1)CC(=O)Nc1cccc([N+](=O)[O-])c1 was tested, and the inhibition was -5.5% (inactive). For CCCCCC1CCC(c2nnc(SCC(C)=O)o2)CC1 (centres undefined), the inhibition was -22.3% (inactive). With COC(=O)c1c(NC(C)=O)sc(C(=O)Nc2ccccc2OC)c1C the inhibition was 6.94% (inactive). CC(=O)Nc1ccc(C(=O)/C=C/c2ccc[nH]2)cc1 was tested, and the inhibition was 0.84% (inactive). In the case of CCc1ccc(C(=O)OCC(=O)NCC(F)(F)F)cc1, the inhibition is reported as -9.42% (inactive). For CC(C)(C)c1ccc(CCC2OCC(CN3CCOCC3)O2)cc1 (centres undefined), the inhibition was 10.3% (inactive). For CC(C)CNC(=O)C(=O)NCc1ccccc1, the inhibition was 1.01% (inactive). O=[N+]([O-])c1ccc2[nH]c3c(c2c1)CCCC3O (centres undefined) was tested, and the inhibition was 12.7% (inactive). Cc1ccc(S(=O)(=O)N(CC(=O)NN=C2CCN(C)CC2)c2ccc(F)cc2)cc1 was tested, and the inhibition was 4.23% (inactive). In the case of C=CCSc1nnc(NC(=O)c2ccc(NC(C)=O)cc2)s1, the inhibition is reported as -1.45% (inactive). With Cc1nc2ccccn2c1C(=O)NN=C1CCN(C)CC1 the inhibition was 5.25% (inactive). C/C(CC(=O)Nc1cccc(C(F)(F)F)c1)=N\NC(=O)C(=O)NCC(C)C was tested, and the inhibition was -5.61% (inactive). In the case of CN(c1ccccc1)S(=O)(=O)c1ccc(Cl)c(C(=O)OCC(N)=O)c1, the inhibition is reported as -15.6% (inactive). For CC(C)c1cc(NCc2ccccn2)n2c(nc3ccccc32)c1C#N, the inhibition was -17.9% (inactive). In the case of Cc1ccc(SCCN2C(=O)NC(C)(C)C2=O)cc1, the inhibition is reported as -2.4% (inactive). With O=[N+]([O-])c1cccc(/C([O-])=C(/C(=S)Nc2ccccc2F)[n+]2ccccc2)c1 the inhibition was -11.5% (inactive). For COc1cccc(OC)c1C(=O)NC(=S)NCc1ccco1, the inhibition was -6.79% (inactive). With O=C(Cn1cnc2cc([N+](=O)[O-])ccc2c1=O)NC(=O)NCc1ccccc1 the inhibition was -4.47% (inactive). With CCOC(=O)c1c(C)[nH]c(C2=NNC(=NC(C)COC)SC2)c1C (centres undefined) the inhibition was -26% (inactive). O=C(NCCc1c[nH]c2ccccc12)C(=O)NCC1CCCO1 (centres undefined) was tested, and the inhibition was -20.2% (inactive). In the case of Cc1cccc(C(=O)Nc2ccc3c(c2)C(=O)N(CC(C)C)C3=O)c1, the inhibition is reported as 2.56% (inactive). With O=S(=O)([N-]c1nc2ccccc2nc1-[n+]1ccc(Cc2ccccc2)cc1)c1ccc(Br)s1 the inhibition was 0.71% (inactive). Cc1cc(=O)oc2cc(OCC(=O)Nc3nnc(C4CC4)s3)ccc12 was tested, and the inhibition was 6.03% (inactive). COc1ccccc1-n1c(SCC(=O)O)nc2sc3c(c2c1=O)CCC3 was tested, and the inhibition was -7.86% (inactive). In the case of Cc1nc2cc(NC(=O)NC3CC3)ccc2n1C, the inhibition is reported as -13.8% (inactive). CC[C@H]1CN2CCc3cc(OC)c(OC)cc3[C@@H]2C[C@@H]1C[C@H]1NCCc2cc(OC)c(OC)cc21 was tested, and the inhibition was 97.4% (active). Cc1ccc(-n2ncc3c(N4CCN(c5ccc(F)cc5)CC4)ncnc32)c(C)c1 was tested, and the inhibition was 27.2% (inactive). In the case of CC1CCN(C(=S)c2cccc([N+](=O)[O-])c2)CC1, the inhibition is reported as -0.25% (inactive). In the case of CC(=O)Nc1cccc(C(=O)Nc2nc(C)cs2)c1, the inhibition is reported as -16.1% (inactive). Cc1cc(/C=N/NC(=O)c2cccnc2)c(C)n1CC(C)C was tested, and the inhibition was 4.4% (inactive). Cc1ccc(/C=C/C(=O)O)cc1S(=O)(=O)N1CCC(Cc2ccccc2)CC1 was tested, and the inhibition was -2.15% (inactive). In the case of CC(C)Oc1ccccc1C(=O)NC(CO)C(=O)O (centres undefined), the inhibition is reported as 28.6% (active). In the case of COC(=O)CSc1nccc(-c2cccs2)n1, the inhibition is reported as -15.2% (inactive). For COc1ccc(CS(=O)/C(Cl)=C(/Cl)C(=O)Nc2ccc(OC)nc2)cc1 (centres undefined), the inhibition was 56.4% (active). With CCN1/C(=C\c2ccc3ccccc3[n+]2CC)Sc2cc(C)ccc21 the inhibition was 31.2% (active). With CCN(CC(=O)Nc1cccc(S(N)(=O)=O)c1)Cc1nc2ccccc2c(=O)[nH]1 the inhibition was 19.8% (inactive). In the case of CC(C)C(=O)Nc1ccc2oc(=O)ccc2c1, the inhibition is reported as -11.4% (inactive).
